From PubChem BioAssay
Pf growth 96h – Primary qHTS for delayed death inhibitors of the malarial parasite plastid, 96 hour incubation; P. falciparum luciferase reporter growth, 96 h; Potency, µM (series often up to 28.7 µM), actives largely listed as inhibitors; 320,000 compounds, 6.9% hits; AID 504834, 2011; active = well fitted inhibition curve with a large enough effect; inconclusive = small, poorly fitted or top-dose-only effect, or another doubt; inactive = no such curve, though single readings can be large or run the other way
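Plates of compound plus infected erythrocytes (2% hematocrit, 0.05% parasitemia final) incubate 96 hours, 37 C, 5% CO2. Detection reagent added; reduced luminescence from the parasites' luciferase reporter flags inhibition.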
Shiga toxin inh – A qHTS for Small Molecule Inhibitors of Shiga Toxin; Vero cells, Shiga toxin protein synthesis inhibition reporter; AID 2315, 2010; inhibition, % at 38.7 µM; 290,000 compounds, 9.2% hits; in the data active = inhibition mostly above about 28%, no sharp cut-off; inactive = mostly below about 43%
SARS PLP yeast – qHTS of Yeast-based Assay for SARS-CoV PLP; 330,000 compounds, 0.19% hits; S. cerevisiae expressing SARS-CoV PLpro, growth rescue; Potency, µM (highest dose often 32.9 µM), actives largely listed as activators; also: nearly all actives have a fitted effect of over 55% in size
NS1 function inh – qHTS Assay for Inhibitors of Influenza NS1 Protein Function; Potency, µM (top dose mostly 46.1 µM); 270,000 compounds, 0.4% hits; AID 2326, 2010; also: actives are rising curves; nearly all actives have a fitted effect of over 50% in size
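Recovery from NS1-induced slow growth read by OD600 in budding yeast switched to galactose assay medium (pH 6.0, -URA) at 1:100 dilution. Compound 23 nl per well; the matching strain lacking NS1 serves as control.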
CHX counter – Cycloheximide Counterscreen for Small Molecule Inhibitors of Shiga Toxin | cell reporter, cycloheximide protein synthesis inhibition counterscreen | max response, % | 300,000 compounds, 12% hits; in the data active = max response mostly above about 13%, no sharp cut-off; inactive = mostly below about 14%; also: read at 38.3 µM for the half of the compounds with a filed dose
Pf growth 48h – Primary qHTS for delayed death inhibitors of the malarial parasite plastid, 48 hour incubation | P. falciparum luciferase growth in erythrocytes, 48 h | Potency, µM (titrated, usually from 28.7 µM), actives largely listed as inhibitors | 310,000 compounds, 5.9% hits; active = well fitted inhibition curve with a large enough effect; inconclusive = small, poorly fitted or top-dose-only effect, or another doubt; inactive = no such curve, though single readings can be large or run the other way
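Here the parasites carry a stable luciferase gene and grow inside erythrocytes in Albumax-based RPMI medium with compound for one erythrocytic cycle. Activity is scored as loss of luminescent signal.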
Each line names hits and unclear results; the compound was inactive in the other large screens. An excerpt weighted towards active compounds, which were near 21% of everything screened. Unless noted, calls follow the shape of the full dose curve.

COc1ccc(-c2cc(C(=O)N3CCCCC3)c3ccccc3n2)cc1OC	Pf growth 96h inconclusive, Pf growth 48h inconclusive
CNC(=S)N1N=C2c3ccccc3CCC2C1c1ccccc1Cl (stereo not given)	Pf growth 96h inconclusive, Pf growth 48h inconclusive
CCN(CC)CCCN(c1ccccc1)C1Cc2ccccc2C1	Pf growth 96h inconclusive, Pf growth 48h 1.9µM (no result: Shiga toxin inh, SARS PLP yeast, NS1 function inh, CHX counter)
O=C(NNC(=O)c1cc(S(=O)(=O)N2CCOCC2)c(Cl)cc1Cl)c1ccccc1F	none (no result: Pf growth 96h, Shiga toxin inh, NS1 function inh, CHX counter, Pf growth 48h)
O=C(Cc1ccccc1)NCC(=O)N1CCCCCC1	Pf growth 96h inconclusive, CHX counter 19 (no result: Pf growth 48h)
O=C(NNc1ncnc2c1cnn2-c1cccc(Cl)c1)c1ccco1	Pf growth 96h inconclusive
O=C(CSc1ccc(-c2nc3ccccc3[nH]2)cn1)Nc1ccc2c(c1)OCCO2	CHX counter 18.2
Cc1ccc(NC(=O)CN2C(=O)N/C(=C/c3ccc(C)s3)C2=O)cc1	Pf growth 96h inconclusive
O=C(Cc1ccccc1F)NC1CCCN(Cc2ccc(Cl)cc2)C1 (stereo not given)	Pf growth 96h inconclusive, Pf growth 48h inconclusive
COc1ccccc1N1CCN(C(=O)CCSCc2ccccc2F)CC1	Pf growth 96h inconclusive, Shiga toxin inh 49 (no result: NS1 function inh)
CC(C)(C)C(=O)O/N=C(\N)c1c(Cl)cccc1Cl	none
CCOC(=O)N1CCN(C(=O)CSc2nnc(COc3ccccc3)o2)CC1	none
O=C(NC1CCCCC1)C(c1ccccn1)N(C(=O)c1csnn1)C1CCCCC1 (stereo not given)	none
C/C(=N\NC(=O)c1ccccc1O)c1ccc(Br)s1	Shiga toxin inh 54, CHX counter 64, Pf growth 48h 13µM
COc1ccc(Nc2oc(-c3ccc(OC)cc3)nc2C#N)cc1	Pf growth 96h inconclusive, Shiga toxin inh 105, CHX counter 50
CCN1CCN(Cc2nnc(-c3ccccc3)o2)CC1	none
CCn1cnc2scc(-c3ccc(OC)cc3)c2c1=O	Pf growth 96h 10.4µM
CCN1CCCC1CNC(=O)c1nn(-c2ccc(C)cc2)c(=O)c2c1c1ccccc1n2C (stereo not given)	none (no result: Pf growth 96h, Shiga toxin inh, SARS PLP yeast, CHX counter, Pf growth 48h)
COc1ccc(CNc2nc(Cl)c(C#N)s2)cc1	Shiga toxin inh 45, CHX counter 41 (no result: Pf growth 48h)
Cc1ccc(S(=O)(=O)N(C)CC(=O)NNC(=O)Cc2cccc(F)c2)cc1	none (no result: Shiga toxin inh, NS1 function inh, CHX counter)
O=C(COc1ccc2c(-c3ccccc3)cc(=O)oc2c1)NCC(O)c1ccccc1 (stereo not given)	none
Cc1ccc(S(=O)(=O)C2(C(=O)Nc3ccc(Br)cc3)CC2)cc1	CHX counter 31.6 (no result: NS1 function inh)
CSc1nc2nc3c(cc2c(=O)[nH]1)C(O)Oc1ccc(C)cc1-3 (stereo not given)	Pf growth 96h inconclusive, Pf growth 48h 1.3µM (no result: NS1 function inh)
CCn1cnc2sc(C(=O)Oc3ccc(Br)cc3)c(C)c2c1=O	Pf growth 96h 2.9µM, Shiga toxin inh 64, CHX counter 30 (no result: NS1 function inh)
COc1cccc(NC(=O)CN(C)C(=O)/C=C/c2cn(Cc3ccccc3)nc2-c2cccnc2)c1	Pf growth 96h inconclusive, Pf growth 48h inconclusive (no result: Shiga toxin inh, NS1 function inh, CHX counter)
COc1ccccc1CNC(=O)c1cc(C(=O)CC(C)C)c[nH]1	none
O=C(O)c1ccc(N/N=C/c2cc3cc4c(cc3nc2Cl)OCCO4)cc1	CHX counter 11.7
